Data: PubChem BioAssay (Tox21)
“And” between values parts separate entries of the source, which are not always exact repeats. Equal values may be shown once. Records with an inconclusive call do not appear. A call without a number means that no potency is given here. More than one record can exist for a structure, and the calls need not agree. The source made the active and inactive calls. Calls come from the whole dose curve; as a rule, active = well fitted activation curve with a large enough effect in the repeat runs; inconclusive = weak or mixed curves; inactive = flat fitted curve, though single readings scatter. Starred links: 1 amine or outer side, 2 acyl side, 3 side chain; linkers in the order of their positions; H or OH if unused. Positions of bridges follow the written chain, without caps; N, C: chain ends. Non-standard residues stand in square brackets, D forms with d. Residues, ends and D or L forms follow the SMILES beside them. Chains are numbered I, II in the order given. Actinocin(9to1) = Cc1c2oc3c(C)ccc(C(=O)[*:1])c3nc-2c(C(=O)[*:2])c(N)c1=O; NMeV = CN[C@H](C(=O)O)C(C)C; Sar = CNCC(=O)O

assay: A CellTox Green Cytotoxicity Assay to monitor cytotoxicity in HEK293 cells - 8 hour (AID 1224884); details: CellTox Green fluorescence; series mostly up to 76.8 µM; note: nearly all actives have a fitted effect of over 35% in size
Source text: National Center for Advancing Translational Sciences [NCATS]
NIH Chemical Genomics Center [NCGC]
U.S. Environmental Protection Agency [EPA]
National Institutes of Environmental Health Sciences [NIEHS]
National Toxicology Program [NTP]
Cell-based models are critical for drug discovery. Determining the natural cytotoxic effects resulting from test compounds is an essential research activity. A CellTox Green Cytotoxicity Assay to monitor cytotoxicity in real time of continues cell culture during 40 hours of the compound treatment was used to screen Tox21 10K library compounds in Hek293 cells. CellTox Green Cytotoxicity Assay is a nonlytic, homogeneous, biofluorescent method to measure cytotoxicity in cell culture after experimental manipulation. The assay system uses a proprietary asymmetric cyanine dye that is excluded from viable cells but preferentially stains the dead cell's DNA. […] Viable cells produce no appreciable increases in fluorescence. Therefore, the fluorescence signal produced by the binding interaction with dead cell DNA is proportional to cytotoxicity.
The mixture of Hek293 cell suspension and reagents were dispensed at 600cells/6 ul/well in 1536-well tissue culture treated black solid bottom plates using a Multidrop dispenser. After the assay plates were incubated at a 37 C/5% CO2 incubator for 5 hours, 23 nL of compounds dissolved in DMSO, positive and negative controls was transferred to the assay plate by a pintool work station. The plates were incubated at 37 C for 40 hours. The fluorescence intensity were measured at 0h, 8h, 16h, 24h, 32h and 40h time points using ViewLux plate reader during compound treatment.
Potency is the fitted concentration of half-maximal effect.

| Structure (SMILES) | Potency | cytotoxicity increase |
| --- | --- | --- |
| C=CC(=O)OCCCCCCCC | inactive |  |
| Nc1nc(=S)c2[nH]cnc2[nH]1 | inactive |  |
| CC(C)CCOCc1ccccc1 | inactive |  |
| CC(=O)C1=C(C)[C@@H]2C[C@@]3(C1)[C@H](C)CC[C@H]3C2(C)C | inactive |  |
| Cc1c2oc3c(C)ccc(C(=O)N[C@@H]4C(=O)N[C@H](C(C)C)C(=O)N5CCC[C@H]5C(=O)N(C)CC(=O)N(C)[C@@H](C(C)C)C(=O)O[C@@H]4C)c3nc-2c(C(=O)N[C@@H]2C(=O)N[C@H](C(C)C)C(=O)N3CCC[C@H]3C(=O)N(C)CC(=O)N(C)[C@@H](C(C)C)C(=O)O[C@@H]2C)c(N)c1=O (I: T[dV]P[Sar][NMeV] / II: T[dV]P[Sar][NMeV]; ester I:1-I:C, II:1-II:C; linker I:N-II:N via Actinocin(9to1)) | inactive |  |
| CN(C)c1ccc2nc3ccc(=[N+](C)C)cc-3sc2c1 | inactive |  |
| CC(=O)OCC1=C(C(=O)O)N2C(=O)[C@@H](NC(=O)Cc3cccs3)[C@H]2SC1 | inactive |  |
| Oc1c(Cl)cc(Cl)cc1Sc1cc(Cl)cc(Cl)c1O | inactive and 43.6 µM (active) |  |
| COc1cc(C(=S)N2CCOCC2)ccc1O | inactive |  |
| CCCOC(=O)c1cc(O)c(O)c(O)c1 | inactive |  |
| CC(COc1ccccc1)N(CCCl)Cc1ccccc1 (stereo not given) | inactive |  |
| CCOc1ccccc1C(N)=O | inactive |  |
| CC(=O)CC(C)=O | inactive |  |
| CC1COc2c(N3CCN(C)CC3)c(F)cc3c(=O)c(C(=O)O)cn1c23 (stereo not given) | inactive |  |
| CC(C)(O)CCC(C)(C)O | inactive |  |
| c1cc(C(c2ccc(OCC3CO3)cc2)C(c2ccc(OCC3CO3)cc2)c2ccc(OCC3CO3)cc2)ccc1OCC1CO1 (stereo not given) | inactive |  |
| CCN1CCCC1CNC(=O)c1cc(S(=O)(=O)CC)c(N)cc1OC (stereo not given) | inactive |  |
| CCCCCCCCCCCCCCCCCl |  | 2.79% [at 15.8 µM] (inactive) |
| CC(C)CCCCCCc1ccc(O)cc1 | 39.6 µM (active) |  |
| C[N+]1([O-])CCOCC1 | inactive |  |

| Structure (SMILES) | Potency | cytotoxicity increase |
| --- | --- | --- |
| CC(C)(c1ccccc1)c1ccc(Nc2ccc(C(C)(C)c3ccccc3)cc2)cc1 | inactive |  |
| CC(=O)OCCOCCOCCOC(C)=O | inactive |  |
| CCCC(=O)c1ccccc1 | inactive |  |
| Nc1ccc(O)cc1 | inactive |  |
| CC1=CC(=O)c2ccccc2C1=O | 21.9 µM (active) and 23.9 µM (active) |  |
| COc1nc(C)nc(Cl)c1NC1=NCCN1 | inactive |  |
| CCC(C)(C)C(=O)O[C@H]1C[C@@H](C)C=C2C=C[C@H](C)[C@H](CC[C@@H]3C[C@@H](O)CC(=O)O3)[C@H]21 | inactive |  |
| Cc1ccnc2c1NC(=O)c1cccnc1N2C1CC1 | inactive |  |
| Cc1cccc(O)c1C | inactive and 22.5 µM (active) |  |
| Cc1cc(C(C)(C)C)c(O)c(C(C)(C)C)c1 | inactive |  |
| CCN(CC)CCOc1ccc(/C(=C(\Cl)c2ccccc2)c2ccccc2)cc1 | 39.7 µM (active) and inactive |  |
| OCCN1CCNCC1 | inactive |  |
| CCCCC/C=C/CC1CC(=O)OC1=O (stereo not given) | inactive |  |
| O=C(O)Cn1cnnn1 | inactive |  |
| CCC[C@H](N[C@@H](C)C(=O)N1[C@H](C(=O)O)C[C@@H]2CCCC[C@@H]21)C(=O)OCC | inactive |  |
| O=c1n(CC2CO2)c(=O)n(CC2CO2)c(=O)n1CC1CO1 (stereo not given) | inactive |  |
| Cc1cccc2n[nH]nc12 | inactive |  |
| O=C(O)c1cccc(C(=O)O)c1 | inactive |  |
| CC[C@H]1CN2CCc3cc(OC)c(OC)cc3[C@@H]2C[C@@H]1C[C@H]1NCCc2cc(OC)c(OC)cc21 | inactive |  |
| Cc1ccc(-c2cc(C(F)(F)F)nn2-c2ccc(S(N)(=O)=O)cc2)cc1 | inactive |  |
